Bioassay records deposited in PubChem by National Center for Advancing Translational Sciences (NCATS).
The list is not random: actives were taken first. Their share in the collection is about 5.3%.
BAZ2B inh – inhibitors of human BAZ2B bromodomain | Q9UIF8 | AlphaScreen BAZ2B-H3K14Ac peptide displacement | Potency, µM (titrated, usually from 114 µM), for inactives: top-dose activity change, negative = inhibition, most hits filed as inhibitors | 360,000 tested, 4.4% active | AID 504333; also: potency is read from the fitted curve at half-maximal effect; % is scaled to controls: 0 for no effect and ±100 for the full control effect; nearly all actives have a fitted effect of over 60% in size
Target sequence (Q9UIF8 whole entry, looked up): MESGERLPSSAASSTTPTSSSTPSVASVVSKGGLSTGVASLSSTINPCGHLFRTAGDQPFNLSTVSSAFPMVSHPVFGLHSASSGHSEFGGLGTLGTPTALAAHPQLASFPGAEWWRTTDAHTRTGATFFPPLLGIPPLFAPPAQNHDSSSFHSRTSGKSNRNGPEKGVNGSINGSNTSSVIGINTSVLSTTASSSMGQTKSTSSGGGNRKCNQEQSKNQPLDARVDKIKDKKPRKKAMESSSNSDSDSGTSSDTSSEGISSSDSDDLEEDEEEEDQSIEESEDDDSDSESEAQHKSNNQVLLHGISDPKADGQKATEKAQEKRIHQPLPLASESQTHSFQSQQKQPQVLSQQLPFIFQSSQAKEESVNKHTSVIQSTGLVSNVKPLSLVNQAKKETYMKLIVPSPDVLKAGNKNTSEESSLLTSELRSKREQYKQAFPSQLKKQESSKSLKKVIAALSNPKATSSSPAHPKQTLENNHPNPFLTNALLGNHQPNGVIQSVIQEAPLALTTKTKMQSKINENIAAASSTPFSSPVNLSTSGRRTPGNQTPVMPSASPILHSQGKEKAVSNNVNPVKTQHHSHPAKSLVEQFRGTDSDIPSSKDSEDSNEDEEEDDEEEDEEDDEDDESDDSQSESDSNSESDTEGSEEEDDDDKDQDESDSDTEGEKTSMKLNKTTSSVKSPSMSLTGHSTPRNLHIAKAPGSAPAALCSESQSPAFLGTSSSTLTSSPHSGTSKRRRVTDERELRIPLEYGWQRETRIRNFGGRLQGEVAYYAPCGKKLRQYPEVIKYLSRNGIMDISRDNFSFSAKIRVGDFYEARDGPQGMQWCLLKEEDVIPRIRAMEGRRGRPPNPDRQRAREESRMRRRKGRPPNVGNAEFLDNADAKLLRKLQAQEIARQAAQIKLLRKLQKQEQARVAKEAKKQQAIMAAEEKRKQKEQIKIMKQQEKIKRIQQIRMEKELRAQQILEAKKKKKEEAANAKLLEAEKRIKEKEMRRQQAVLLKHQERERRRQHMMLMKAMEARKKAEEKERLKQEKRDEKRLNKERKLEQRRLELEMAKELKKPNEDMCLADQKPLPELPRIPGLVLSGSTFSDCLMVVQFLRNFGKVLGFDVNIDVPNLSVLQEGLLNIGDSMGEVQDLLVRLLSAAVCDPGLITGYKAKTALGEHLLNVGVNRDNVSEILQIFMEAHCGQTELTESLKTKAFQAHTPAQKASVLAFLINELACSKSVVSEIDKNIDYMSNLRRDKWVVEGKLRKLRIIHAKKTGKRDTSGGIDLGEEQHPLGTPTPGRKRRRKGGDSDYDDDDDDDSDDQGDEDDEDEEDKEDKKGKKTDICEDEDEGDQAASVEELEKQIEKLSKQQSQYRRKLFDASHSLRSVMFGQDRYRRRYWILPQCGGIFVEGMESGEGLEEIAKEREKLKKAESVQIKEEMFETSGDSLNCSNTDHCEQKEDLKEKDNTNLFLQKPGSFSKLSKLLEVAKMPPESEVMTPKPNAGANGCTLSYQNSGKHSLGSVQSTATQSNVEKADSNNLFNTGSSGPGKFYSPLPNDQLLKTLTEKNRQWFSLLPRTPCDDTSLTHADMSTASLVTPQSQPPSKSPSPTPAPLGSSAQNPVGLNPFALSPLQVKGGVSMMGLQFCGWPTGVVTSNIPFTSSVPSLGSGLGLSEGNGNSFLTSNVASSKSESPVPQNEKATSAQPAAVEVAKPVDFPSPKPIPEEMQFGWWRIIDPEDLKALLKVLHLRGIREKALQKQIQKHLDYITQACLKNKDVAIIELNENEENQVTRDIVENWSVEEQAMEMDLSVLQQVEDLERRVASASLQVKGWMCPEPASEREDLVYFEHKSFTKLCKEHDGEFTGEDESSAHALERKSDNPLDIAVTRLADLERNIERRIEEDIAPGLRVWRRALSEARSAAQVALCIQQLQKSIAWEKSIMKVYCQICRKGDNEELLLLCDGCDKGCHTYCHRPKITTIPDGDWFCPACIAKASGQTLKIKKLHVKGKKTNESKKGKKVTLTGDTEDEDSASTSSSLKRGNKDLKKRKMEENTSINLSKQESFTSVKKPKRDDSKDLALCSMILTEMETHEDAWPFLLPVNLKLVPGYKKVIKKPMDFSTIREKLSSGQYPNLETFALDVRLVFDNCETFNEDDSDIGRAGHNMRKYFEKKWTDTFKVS
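BAZ2B (50 nM) with biotin-H3(5-23)K14Ac peptide (50 nM) in PBS pH 7.4, 0.01% Tween-20, preformed 30 min, then compound 30 min at room temperature; top concentration 110uM. AlphaScreen streptavidin donor/nickel chelate acceptor beads (10 ug/mL final), 20 min dark, signal read.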
TDP1 inh – blocks human tyrosyl-DNA phosphodiesterase 1; Q9NUW8; Potency, µM (top dose mostly 130 µM), for inactives: at the highest dose activity change, negative = inhibition, usual class: inhibitors; recombinant TDP1, AlphaScreen DNA substrate cleavage; 350,000 tested, 0.28% active; also: potency is read from the fitted curve at half-maximal effect; % is scaled to controls: 0 for no effect and ±100 for the full control effect; nearly all actives have a fitted effect of over 40% in size
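Here, a 5' biotin and 3' phosphotyrosine-FITC DNA oligonucleotide reports Tdp1 activity: intact substrate bridges AlphaScreen beads, while cleavage leaves a 3' phosphate and drops signal. All incubations at room temperature.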
HP1b binding inh – HP1-beta chromodomain-methylated histone interaction inhibition. AlphaScreen HP1-beta / biotin-H3K9me3 peptide binding. Potency, µM (top dose mostly 114 µM), for inactives: at the top dose activity change, negative = inhibition, actives largely listed as inhibitors. 390,000 tested, 0.56% active. AID 540317; also: potency is read from the fitted curve at half-maximal effect; nearly all actives have a fitted effect of over 70% in size
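AlphaScreen: HP1-beta (50 nM) preformed 30 min with biotin-H3(1-18)K9me3 peptide (50 nM) in PBS pH 7.4, 0.01% Tween-20. Compound added for 30 min at RT, then streptavidin donor/nickel chelate acceptor beads (10 ug/mL) for 30 min.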
JMJD2A Tudor – inhibitors of human JMJD2A Tudor domain | AlphaScreen JMJD2A-Tudor / H3K4me3 peptide binding | Potency, µM (series often up to 114 µM), without a hit: at the highest dose activity change, negative = inhibition, usual class: inhibitors | 390,000 tested, 4.4% active; also: potency is read from the fitted curve at half-maximal effect; % is scaled to controls: 0 for no effect and ±100 for the full control effect; nearly all actives have a fitted effect of over 50% in size
CtBP-E1A blk – inhibitors of CtBP/E1A interaction. AID 651724. 340,000 tested, 0.49% active. activity change, % (no concentration beside the values). AlphaScreen GST-E1A/His-CtBP binding, 1536-well; hits give low values; in the data active = activity change below about -65%; inconclusive = mostly about -30% to -63%; also: % is scaled to controls: 0 for no effect and ±100 for the full control effect
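Steps: dispense buffer (Tris pH 8.0, NaCl 300 mM, TCEP 1 mM, BSA, Tween 20); add 5X protein mix (GST-E1A, His-CtBP, 125 nM each); pin 23 nL compound; 2 h at 37 °C, dark; add 5X beads (50 ug/mL); 1 h; read.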
Six1-Eya2 blk – blocks human Six1 binding to Eya2; Q15475+O00167; AlphaScreen GST-Six1/His-Eya2 binding, biochemical; hits give low values; activity change, % (concentration not given with the values); 360,000 tested, 0.56% active; AID 651725; in the data active = activity change below about -65%; inconclusive = mostly about -30% to -63%; also: % is scaled to controls: 0 for no effect and ±100 for the full control effect
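AlphaScreen luminescence read after one hour at 37 °C in darkness. Pin-transferred compounds met GST-Six1 and His-Eya2 protein (5X stock 250 nM/500 nM) plus glutathione donor and Ni-chelate acceptor beads (5X, 50 ug/mL).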
Active calls of the source: *; ? = inconclusive; / = no result shown; [ ] = dose if it differs, or a comment. Unless noted, calls follow the shape of the dose curve; as a rule, active = well fitted inhibition curve with a large enough effect; inconclusive = small, poorly fitted or top-dose-only effect; inactive = no such curve, though single readings can be large or run the other way.

SMILES | BAZ2B inh | TDP1 inh | HP1b binding inh | JMJD2A Tudor | CtBP-E1A blk | Six1-Eya2 blk
COCCCNC(=O)C(C)n1c2ccccc2c2cnn(C)c(=O)c21 (stereo unspecified) | 4% | 3% | 32% | -7% | / | /
COCc1cc(C)nc2sc3c(=O)n(-c4cc(C)ccc4C)nnc3c12 | -4% | 2% | 10% | -19% | / | /
O=C(O)c1ccccc1-c1ccccc1C(=O)Nc1ccc2c(c1)[nH]c(=O)c1ccccc12 | -23% | / | 14% | -8% | -1 | -72*
Cc1nc(-c2ccc(S(=O)(=O)N(Cc3ccccc3)C(C)C)cc2)co1 | -20% | 3% | 19%[57 µM] | 2% | / | /
O=C(OCc1ccccc1)c1ccccc1O | / | 79µM* | 139% | 118% | 37 | 33
O=C(NCCNC(=O)c1ccccc1Cl)c1ccco1 | 16% | ? | -3% | 79µM* | 13 | 1
CN(C(=O)c1cccnc1)c1nnc(-c2ccccn2)s1 | 56µM* | 5% | 19% | -14% | -2 | -8
COc1ccc(/C=C/C2=C[C@]3(C)C[C@]2(C)[C@H](c2ccc(OC)cc2)CC3=O)cc1 | / | -7% | / | / | / | /
CCOC(=O)c1ccccc1NC(=O)COC(=O)CC1CCCCC1 | 154% | 50µM* | 172% | 114% | 38 | 37
CCCCCOC(=O)c1ccc(OC(=O)c2sc3ncn(Cc4cccc(F)c4)c(=O)c3c2C)cc1 | 12% | -4% | 44% | 6% | / | /
O=C(CN1CCN(c2ccccn2)CC1)N1CC(O)CO1 (stereo unspecified) | -7% | 0% | 51% | 3% | -1 | -2
CN(C)c1ccc(C2SCCN2C(=O)c2ccc([N+](=O)[O-])cc2)cc1 (stereo unspecified) | 45µM* | 0% | ? | ? | -28 | -21
CCc1ccc(CNC(=O)Cn2nc(C)c3c(C)n(-c4ccc(C)cc4)nc3c2=O)cc1 | -4% | 0% | 42% | -7% | / | /
CCOc1ccc(NC(=O)c2cccc(-n3cccc3)c2)cc1S(=O)(=O)N1CCOCC1 | 5µM* | 0.79µM* | / | / | / | /
Cc1[nH]c2ccccc2c1C(=O)CSc1ccc(Cl)cc1 | -25% | 0% | ? | 22µM* | -4 | -2
Cc1cccc(Nc2nc(-c3ccccn3)cs2)n1 | 20µM* | 12% | 43% | ? | ? | ?
O=C(c1cccs1)N(Cc1cccc(F)c1)C1CCS(=O)(=O)C1 (stereo unspecified) | 3% | 3% | 41% | -8% | 9 | 2
COc1ccc(NC(=O)[C@@H](c2ccccc2)N2Cc3ccccc3C2=O)cc1OC | -36% | 7% | 7% | -26% | / | /
COc1cccc(C(=O)NC(=S)Nc2ccc(N(C)C)cc2)c1 | 10µM* | 13% | ? | 25µM* | ? | ?
COc1ccc(N2CC(NC(=O)/C=C\c3ccccc3)CC2=O)cc1 (stereo unspecified) | -2% | 0% | 29% | -20% | / | /
CC(C)CCn1c(Oc2ccccc2F)nc2c1c(=O)n(C)c(=O)n2C | ? | 9% | 26% | -26% | / | /
COc1ccc(OC)c(Nc2nc(-c3sc(N)nc3C)cs2)c1 | 45µM* | 11% | ? | 50µM* | -68* | ?
O=C(Cc1ccccc1)NCCSCc1ccc(Cl)cc1 | 5% | -8% | 42% | -3% | 0 | 4
COc1cc2c(cc1OC)CN(C(=O)c1cccc([N+](=O)[O-])c1)CC2 | -11% | 6% | -9% | 50µM* | 0 | -11
Cc1cccc(NC(=O)Oc2ccc(Cl)c3cccnc23)c1 | / | / | / | / | ? | -92*
Cc1c(C(=O)N2CCC(C(=O)Nc3ccc(F)c(Cl)c3)CC2)sc2nc[nH]c(=O)c12 | 9% | 0% | 29%[57 µM] | 1% | / | /
CCC(C)NCCOCCOc1ccc(Cl)c(C)c1C (stereo unspecified) | -25% | -6% | ? | 3.5µM* | 1 | 6
COCCN1C=C2C(=O)C(C)(OC(=O)CCC(=O)OC)C(=O)C(Br)=C2C=C1c1ccc(OC)cc1 (stereo unspecified) | / | -13%[21 µM] | -8% | ? | -11 | -7
COc1ccccc1C(=O)NC(=O)CSc1nnc2ccccn12 | / | -1% | 18% | -12% | 4 | 17
CC(C)(C)S(=O)(=O)/C(C#N)=C/c1sccc1C1OCCO1 | -13% | 8% | -11% | 71µM* | 2 | -12
